“And” between values parts separate entries of the source, which are not always exact repeats. Identical values can stand only once. Records with an inconclusive call do not appear. A call without a number means that no potency is given here. Where a structure was tested more than once in an assay, its records may differ in their call. The source made the active and inactive calls. Calls follow the shape of the dose curve; as a rule, active = well fitted curve in the direction sought with a large enough effect in the repeat runs; inconclusive = weak or mixed curves; inactive = no such curve, though single readings can be large; an effect the other way counts as inactive or inconclusive.
Key:
[1] = A CellTox Green Cytotoxicity Assay to monitor cytotoxicity in HEK293 cells - 32 hour (AID 1224881); also: nearly all actives have a fitted effect of over 40% in size
Summary of the method: (§1)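 Homogeneous no-lysis format: HEK293 cell suspension mixed with CellTox Green reagent, seeded, incubated 5 h at 37 C/5% CO2, then dosed by pintool with compound in DMSO.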

[2] = A CellTox Green Cytotoxicity Assay to monitor cytotoxicity in HepG2 cells - 0 hour (AID 1224882); also: nearly all actives have a fitted effect of over 35% in size
Summary of the method: (§2)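 Fluorescent DNA-binding dye, 600 HepG2 cells/well, 5 h preincubation then compound in DMSO; same plates read at 0–40 h, 37 C.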

[3] = A CellTox Green Cytotoxicity Assay to monitor cytotoxicity in HepG2 cells - 32 hour (AID 1224883); also: nearly all actives have a fitted effect of over 50% in size
Summary of the method: as §2

[4] = A CellTox Green Cytotoxicity Assay to monitor cytotoxicity in HEK293 cells - 8 hour (AID 1224884); also: nearly all actives have a fitted effect of over 35% in size
Summary of the method: as §1

[5] = qHTS RealTime-Glo MT Cell Viability Assay in HepG2 cells - 16 hour (AID 1224885); also: nearly all actives have a fitted effect of over 50% in size
Summary of the method: (§3)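 HepG2 suspension premixed with RealTime-Glo reagents is plated at 600 cells per well and left 5 h at 37 C/5% CO2. Compounds in DMSO then go in, and bioluminescence reflecting viable cell number is recorded over 40 h.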

[6] = qHTS RealTime-Glo MT Cell Viability Assay in HEK293 cells - 8 hour (AID 1224887); also: nearly all actives have a fitted effect of over 50% in size; as to activity change, negative = cytotoxicity: top concentration of the series differs between compounds
Summary of the method: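 Measured as luminescence from the same continuously cultured HEK293 wells at successive time points (0, 8, 16, 24, 32, 40 h) after compound addition. Reagent present from seeding; dosing at 5 h; incubation 37 C.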

[7] = A CellTox Green Cytotoxicity Assay to monitor cytotoxicity in HEK293 cells - 16 hour (AID 1224888); also: nearly all actives have a fitted effect of over 35% in size
Summary of the method: as §1

[8] = qHTS RealTime-Glo MT Cell Viability Assay in HepG2 cells - 0 hour (AID 1224889); also: nearly all actives have a fitted effect of over 50% in size
Summary of the method: as §3

[9] = A CellTox Green Cytotoxicity Assay to monitor cytotoxicity in HepG2 cells - 8 hour (AID 1224890); also: nearly all actives have a fitted effect of over 45% in size
Summary of the method: as §2

[10] = qHTS RealTime-Glo MT Cell Viability Assay in HEK293 cells - 24 hour (AID 1224886); also: nearly all actives have a fitted effect of over 50% in size; as to activity change, negative = cytotoxicity: top concentration of the series differs between compounds
Summary of the method: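 Reads taken at 0, 8, 16, 24, 32 and 40 h from the same wells. HEK293 cells (600/well) carried RealTime-Glo reagents from seeding, with compound added after a 5 h settle at 37 C.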
Potency is read from the fitted curve at half-maximal effect.

Structure (SMILES)	Potency [1]	Potency [2]	Potency [3]	Potency [4]	Potency [5]	Potency [6]	Potency [7]	Potency [8]	Potency [9]	Potency [10]	activity change, negative = cytotoxic [5]	activity change, negative = cytotoxicity [8]
CN(C)C(=S)SC(=S)N(C)C	2.52 µM (active) and 8.71 µM (active) and 3.01 µM (active)	inactive	2.52 µM (active) and 1.95 µM (active) and 2.68 µM (active)	inactive	2.75 µM (active)	inactive	inactive	inactive	inactive			
CC12CCC(CC1)C(C)(C)O2	inactive	inactive	inactive	inactive	inactive	inactive	inactive	inactive	inactive	inactive		
O=C1NS(=O)(=O)c2ccccc21	inactive	inactive	inactive	inactive	inactive	inactive	inactive	inactive	inactive	inactive		
Cc1cccc(C)c1	inactive	inactive	inactive	inactive	inactive	inactive	inactive	inactive	inactive	inactive		
CN(C)C(=O)Nc1ccc(Cl)c(Cl)c1	inactive	inactive	inactive	inactive	inactive	inactive	inactive	inactive	inactive	inactive		
CCCCCCCCCCCCCCCC[N+](C)(C)Cc1ccccc1	50.5 µM (active) and 44.4 µM (active) and 23.9 µM (active)	inactive	25.3 µM (active) and 15.8 µM (active) and 10.7 µM (active)	45 µM (active) and 15.8 µM (active) and 21.3 µM (active)	25.3 µM (active) and 19.8 µM (active) and 21.3 µM (active)	50.5 µM (active) and 49.8 µM (active) and inactive	50.5 µM (active) and 44.4 µM (active) and 23.9 µM (active)	inactive	63.6 µM (active) and 35.3 µM (active) and 26.8 µM (active)	8.98 µM (active) and 22.3 µM (active) and 3.01 µM (active)		
CCN(CC)C(=O)c1cccc(C)c1	inactive	inactive	inactive	inactive	inactive	inactive	inactive	inactive	inactive	inactive		
O=C1c2c(O)cccc2Cc2cccc(O)c21	inactive	inactive	inactive	inactive	inactive	inactive	inactive	inactive	inactive	inactive		
C=CCc1ccc(O)c(OC)c1	inactive	inactive	inactive	inactive	inactive	inactive	inactive	inactive	inactive			
CC(C)C(=O)Nc1ccc([N+](=O)[O-])c(C(F)(F)F)c1	inactive	inactive	inactive	inactive	inactive	22.5 µM (active) and 21.9 µM (active) and 9.52 µM (active)	inactive	inactive	inactive			
NS(=O)(=O)c1cc2c(cc1Cl)NCNS2(=O)=O	inactive	inactive	inactive	inactive	inactive	inactive	inactive	inactive	inactive	inactive		
CC(C)c1c(C(=O)Nc2ccccc2)c(-c2ccccc2)c(-c2ccc(F)cc2)n1CC[C@@H](O)C[C@@H](O)CC(=O)O	inactive	inactive	2.98 µM (active) and 10.2 µM (active) and 6.01 µM (active)	inactive	inactive		inactive	inactive	inactive	inactive		
Cn1c(=O)c2c(ncn2C)n(C)c1=O	inactive	inactive	inactive	inactive	inactive	inactive	inactive	inactive	inactive	inactive		
Cc1cc(C)nc(NS(=O)(=O)c2ccc(N)cc2)n1	inactive	inactive	inactive	inactive	inactive	inactive	inactive	inactive	inactive			
NC1CCCCC1	inactive	inactive	inactive	inactive	inactive	inactive	inactive	inactive	inactive	inactive		
CC(=O)Nc1c(I)c(NC(C)=O)c(I)c(C(=O)O)c1I	inactive	inactive	inactive	inactive	inactive	inactive	inactive	inactive	inactive	inactive		
Nc1ccc2c(c1)CN1C(=O)c3ccccc3C1=N2	10.4 µM (active)	10.4 µM (active)	10.4 µM (active)	10.4 µM (active)			10.4 µM (active)		10.4 µM (active)	9.28 µM (active)	-5.66% [at 15.8 µM] (inactive)	4.86% [at 15.8 µM] (inactive)
CN1CCC[C@H]1c1cccnc1	inactive	inactive	inactive	inactive	inactive	inactive	inactive	inactive	inactive	inactive		
OC[C@H]1O[C@H](O[C@]2(CCl)O[C@H](CCl)[C@@H](O)[C@@H]2O)[C@H](O)[C@@H](O)[C@H]1Cl	inactive	inactive	inactive	inactive	inactive	inactive	inactive	inactive	inactive			
CN(C)CCOC(C)(c1ccccc1)c1ccccn1 (centres undefined)	inactive	inactive	inactive	inactive	inactive	inactive	inactive	inactive	inactive	inactive		

Structure (SMILES)	Potency [1]	Potency [2]	Potency [3]	Potency [4]	Potency [5]	Potency [6]	Potency [7]	Potency [8]	Potency [9]	Potency [10]	activity change, negative = cytotoxic [5]	activity change, negative = cytotoxicity [8]
Cc1c(C(=O)O)c(O)cc2c1C(=O)c1c(O)c([C@@H]3O[C@H](CO)[C@@H](O)[C@H](O)[C@H]3O)c(O)c(O)c1C2=O	inactive	inactive	inactive	inactive	inactive	inactive	inactive	inactive	inactive	inactive		
COc1ccc(C(Cl)=C(c2ccc(OC)cc2)c2ccc(OC)cc2)cc1	inactive	inactive	inactive	inactive and 43.6 µM (active)	inactive	inactive	inactive	inactive	inactive	inactive		
C=C1CC[C@H](O)C/C1=C\C=C1/CCC[C@]2(C)[C@@H]([C@H](C)CCCC(C)C)CC[C@@H]12	inactive	inactive	inactive	inactive	inactive	24.3 µM (active)	inactive		inactive	43.2 µM (active)		
CN(N=O)C(=O)N[C@@H]1[C@@H](O)[C@H](O)[C@@H](CO)O[C@@H]1O	inactive	inactive	inactive	inactive	inactive	inactive	inactive	inactive	inactive			
O=C(O)CC(O)C(=O)O (centres undefined)	inactive	inactive	inactive	inactive	inactive	inactive	inactive	inactive	inactive	inactive		
CCc1nc(N)nc(N)c1-c1ccc(Cl)cc1	inactive	inactive	inactive	inactive	inactive	inactive	inactive	inactive	inactive	inactive		
C/C=C/C=C/C(=O)O	inactive	inactive	inactive	inactive	inactive	inactive	inactive	inactive	inactive	inactive		
C[C@](N)(Cc1ccc(O)c(O)c1)C(=O)O	inactive	inactive	inactive	inactive	inactive	inactive	inactive	inactive	inactive	inactive		
COc1ccc2c(c1)c(CC(=O)O)c(C)n2C(=O)c1ccc(Cl)cc1	inactive	inactive	inactive	inactive	inactive	inactive	inactive	inactive	inactive			
Cc1cn([C@H]2C=C[C@@H](CO)O2)c(=O)[nH]c1=O	inactive	inactive		inactive	inactive	inactive	inactive	inactive	inactive	inactive		
Nc1ccc(O)c([N+](=O)[O-])c1	inactive	inactive	inactive	inactive	inactive	inactive	inactive		inactive			
COc1ccc2cc(S(=O)(=O)N[C@H](CC(=O)N[C@H](Cc3ccc(CN4[C@H](C)CCC[C@@H]4C)cc3)C(=O)N(C)C(C)C)c3ccc4c(c3)OCO4)ccc2c1	52 µM (active)	inactive	52 µM (active)		52 µM (active)	46.3 µM (active)				41.3 µM (active)		
COc1cccc(O)c1O	inactive	inactive	inactive	inactive	inactive		inactive	inactive	inactive			
O=c1[nH]cc(F)c(=O)[nH]1	50.8 µM (active) and inactive	inactive	45.3 µM (active) and inactive	inactive	inactive	inactive	inactive	inactive	inactive			
CCCCNC(=O)NS(=O)(=O)c1ccc(C)cc1	inactive	inactive		inactive	inactive	inactive	inactive	inactive	inactive	inactive		
Cc1cc(=O)oc2cc(O)ccc12	inactive	inactive		inactive	inactive	inactive	inactive	inactive	inactive	inactive		
CC(C)NCC(O)c1ccc(O)c(O)c1 (centres undefined)	inactive	inactive	inactive	inactive	inactive	inactive	inactive	inactive	inactive			
Nc1c2c(nc3ccccc13)CCCC2	inactive	inactive		inactive	inactive	inactive	inactive	inactive	inactive	inactive		
O=C1OC2(c3ccccc31)c1cc(Br)c(O)c(Br)c1Oc1c2cc(Br)c(O)c1Br	4.97 µM (active) and 7.11 µM (active) and 21.3 µM (active)	9.92 µM (active) and 11.3 µM (active) and 23.9 µM (active)		5.58 µM (active) and 12.7 µM (active) and 19 µM (active)	inactive	inactive	4.43 µM (active) and 7.11 µM (active) and 19 µM (active)	9.92 µM (active) and 20 µM (active)	5.58 µM (active) and 14.2 µM (active) and 21.3 µM (active)	inactive		
CC(O)(P(=O)(O)O)P(=O)(O)O	inactive	inactive		inactive	inactive	inactive	inactive	inactive	inactive	inactive and 436 nM (active)		
